Data: PubChem BioAssay (NCATS)
Records with an inconclusive call do not appear. Active and inactive are the calls of the source. Unless noted, calls follow the shape of the dose curve; as a rule, active = well fitted inhibition curve with a large enough effect; inconclusive = small, poorly fitted or top-dose-only effect; inactive = flat fitted curve, though single readings scatter.

biological target: Phospholipid hydroperoxide glutathione peroxidase GPX4 (Homo sapiens) (UniProt P36969); assay: Primary qHTS Assay for Inhibitors of Recombinant Selenoprotein Glutathione Peroxidase 4 (GPX4) (AID 1845192); details: recombinant GPX4, GR-coupled NADPH fluorescence, 15 min; series mostly up to 50 µM; also: nearly all actives have a fitted effect of over 65% in size; also: potency is read from the fitted curve at half-maximal effect; as to activity change, negative = inhibition: % is scaled to controls: 0 for no effect and ±100 for the full control effect
Sequence (P36969 whole entry, looked up): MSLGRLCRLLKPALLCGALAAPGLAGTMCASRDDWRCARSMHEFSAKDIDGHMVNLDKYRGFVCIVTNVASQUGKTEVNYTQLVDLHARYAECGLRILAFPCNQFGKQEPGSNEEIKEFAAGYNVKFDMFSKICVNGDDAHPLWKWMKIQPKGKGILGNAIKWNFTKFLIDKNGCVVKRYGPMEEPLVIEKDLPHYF
Summary of the method: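 GR-coupled assay: recombinant GPX4 preincubated 30 min with compound at room temperature; final 200 nM GPX4, 1 mM GSH, 0.5 mM cumene hydroperoxide, 0.5 mM NADPH, 100 nM GR, 0.01% BSA, pH 7.5 Tris. NADPH fluorescence (340/450 nm) read at 0 and 15 min.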

SMILES | Potency | activity change, negative = inhibition
COC(=O)N[C@H](C(=O)N1CCC[C@H]1c1ncc(-c2ccc3c(c2)O[C@@H](c2ccccc2)n2c-3cc3cc(-c4cnc([C@@H]5CCCN5C(=O)[C@@H](NC(=O)OC)C(C)C)[nH]4)ccc32)[nH]1)C(C)C | 6.31 µM (active) | –
Cc1cc(/C=C/C#N)cc(C)c1Nc1ccnc(Nc2ccc(C#N)cc2)n1 | inactive | –
COC(=O)N[C@H](C(=O)N1CC2(CC2)C[C@H]1c1ncc(-c2ccc3c(c2)C(F)(F)c2cc(-c4ccc5nc([C@@H]6[C@H]7CC[C@H](C7)N6C(=O)[C@@H](NC(=O)OC)C(C)C)[nH]c5c4)ccc2-3)[nH]1)C(C)C | 3.55 µM (active) | –
C=C[C@@H]1C[C@]1(NC(=O)[C@@H]1C[C@@H]2CN1C(=O)[C@H](C(C)(C)C)NC(=O)O[C@@H]1C[C@H]1CCCCCc1nc3ccc(OC)cc3nc1O2)C(=O)NS(=O)(=O)C1CC1 | 5.62 µM (active) | –
CCC(C)n1ncn(-c2ccc(N3CCN(c4ccc(OCC5COC(Cn6cncn6)(c6ccc(Cl)cc6Cl)O5)cc4)CC3)cc2)c1=O (stereo unspecified) | inactive | –
NC(=O)[C@@H]1CC[C@@H]2CN1C(=O)N2OS(=O)(=O)O | inactive | –
COc1ccc2c(O[C@H]3CC4C(=O)N(C)CCCC/C=C\[C@@H]5C[C@@]5(C(=O)NS(=O)(=O)C5CC5)NC(=O)[C@@H]4C3)cc(-c3nc(C(C)C)cs3)nc2c1C (stereo partly specified) | 2 µM (active) | –
CC[C@@]1([C@@H]2O[C@@H]([C@H]3O[C@@](O)(CO)[C@H](C)C[C@@H]3C)C[C@@H]2C)CC[C@H]([C@]2(C)CCC3(C[C@H](O)[C@@H](C)[C@@H]([C@@H](C)[C@@H](OC)[C@H](C)C(=O)O)O3)O2)O1 (stereo partly specified) | inactive | –
CC(C)CN(C[C@@H](O)[C@H](Cc1ccccc1)NC(=O)O[C@H]1CCOC1)S(=O)(=O)c1ccc(N)cc1 | inactive | –
CC(C)C[C@H](NC(=O)CNC(=O)c1cc(Cl)ccc1Cl)B1OC(=O)C(CC(=O)O)(CC(=O)O)O1 | inactive | –
CCC(CC)[C@H](NC(C)=O)[C@@H]1[C@H](O)[C@@H](C(=O)O)C[C@H]1N=C(N)N | – | -9.13% [at 0.409 µM] (inactive)
O=C1CCC[C@@H]2[C@@H]3CCC[N@+]4([O-])CCC[C@H](CN12)[C@H]34 | inactive | –
C[Si](C)(C)O[Si](C)(C)O[Si](C)(C)C | inactive | –

system: not listed separately; assay: qHTS drug screen for cell cycle checkpoint inhibitors in PARPi-resistant BRCA-mutant ovarian cancer cell lines. (AID 1963452; calls by dose curve); details: PEO1/OlaR viability, CellTiter-Glo luminescence, 96 h; stronger effect = lower value
Summary of the method: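 PEO1, PEO4 and PEO1/OlaR ovarian cancer cells, 600 per well, exposed 96 h at 37C to a dilution series. Viability read by CellTiter-Glo luminescence, normalized to DMSO and empty wells; activity summarized as Z-AUC.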

SMILES | Z-AUC
CCC(C)n1ncn(-c2ccc(N3CCN(c4ccc(OCC5COC(Cn6cncn6)(c6ccc(Cl)cc6Cl)O5)cc4)CC3)cc2)c1=O (stereo unspecified) | -0.487 (inactive)
CC[C@@]1([C@@H]2O[C@@H]([C@H]3O[C@@](O)(CO)[C@H](C)C[C@@H]3C)C[C@@H]2C)CC[C@H]([C@]2(C)CCC3(C[C@H](O)[C@@H](C)[C@@H]([C@@H](C)[C@@H](OC)[C@H](C)C(=O)O)O3)O2)O1 (stereo partly specified) | -0.884 (inactive)
O=C1CCC[C@@H]2[C@@H]3CCC[N@+]4([O-])CCC[C@H](CN12)[C@H]34 | 1.48 (inactive)

same assay, conditions: PEO1/OlaR viability, CellTiter-Glo luminescence, 96 h; measured here: PEO1 parental Z-AUC; stronger effect = lower value

SMILES | Z-AUC
CCC(C)n1ncn(-c2ccc(N3CCN(c4ccc(OCC5COC(Cn6cncn6)(c6ccc(Cl)cc6Cl)O5)cc4)CC3)cc2)c1=O (stereo unspecified) | 0.019
CC[C@@]1([C@@H]2O[C@@H]([C@H]3O[C@@](O)(CO)[C@H](C)C[C@@H]3C)C[C@@H]2C)CC[C@H]([C@]2(C)CCC3(C[C@H](O)[C@@H](C)[C@@H]([C@@H](C)[C@@H](OC)[C@H](C)C(=O)O)O3)O2)O1 (stereo partly specified) | -0.753
O=C1CCC[C@@H]2[C@@H]3CCC[N@+]4([O-])CCC[C@H](CN12)[C@H]34 | 0.635

same assay, conditions: PEO1/OlaR viability, CellTiter-Glo luminescence, 96 h; measured here: PEO4 Z-AUC; stronger effect = lower value

SMILES | Z-AUC
CCC(C)n1ncn(-c2ccc(N3CCN(c4ccc(OCC5COC(Cn6cncn6)(c6ccc(Cl)cc6Cl)O5)cc4)CC3)cc2)c1=O (stereo unspecified) | -0.0223
CC[C@@]1([C@@H]2O[C@@H]([C@H]3O[C@@](O)(CO)[C@H](C)C[C@@H]3C)C[C@@H]2C)CC[C@H]([C@]2(C)CCC3(C[C@H](O)[C@@H](C)[C@@H]([C@@H](C)[C@@H](OC)[C@H](C)C(=O)O)O3)O2)O1 (stereo partly specified) | -1.58
O=C1CCC[C@@H]2[C@@H]3CCC[N@+]4([O-])CCC[C@H](CN12)[C@H]34 | 0.881

system: not listed separately; assay: qHTS profiling for inhibitors of Plasmodium falciparum proliferation (AID 504749);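 also: 0% = DMSO vehicle and full inhibition = artemisinin control; nearly all actives have a fitted effect of over 60% in size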; details: P. falciparum in erythrocytes, SYBR Green DNA, 72 h; at 28.7 µM (top of the series); parasite line A
Summary of the method: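 Readout was DNA-dye fluorescence from lysed cultures, ex 485/em 535 nm. Parasitized red cells had grown 72 h with compound; data scaled between 0.29 uM artemisinin and DMSO wells and corrected using vehicle-only plates.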

SMILES | activity, negative = inhibition
O=C(O)c1cc(O)c2c(c1)[C@H]([C@H]1c3cc(C(=O)O)cc(O)c3C(=O)c3c(O[C@@H]4OC(CO)C(O)C(O)C4O)cccc31)c1cccc(O[C@@H]3OC(CO)C(O)C(O)C3O)c1C2=O (stereo partly specified) | -10% (inactive)
CC(C)CN(C[C@@H](OP(=O)(O)O)[C@H](Cc1ccccc1)NC(=O)O[C@@H]1CCOC1)S(=O)(=O)c1ccc(N)cc1 | -4.75% (inactive)
CCC(C)n1ncn(-c2ccc(N3CCN(c4ccc(OCC5COC(Cn6cncn6)(c6ccc(Cl)cc6Cl)O5)cc4)CC3)cc2)c1=O (stereo unspecified) | 0.495% (inactive)
CC(C)CN(C[C@@H](O)[C@H](Cc1ccccc1)NC(=O)O[C@H]1CCOC1)S(=O)(=O)c1ccc(N)cc1 | -4.85% (inactive)
